# From PubChem BioAssay (NCATS)
# Where “and” joins values, the source holds several entries; their conditions need not be identical. Equal values may be shown once. Records with an inconclusive call do not appear. Entries that show only a call come without a potency. Calls of active or inactive are those of the source. The call rests on the fitted dose curve; in most records, active means well fitted cell-killing curve with a large enough effect; inconclusive means small, poorly fitted or top-dose-only effect; inactive means flat fitted curve, though single readings scatter.
# Test: Cell Viability - SH-SY5Y (AID 544); further: nearly all actives have a fitted effect of over 55% in size
# Settings: SH-SY5Y neuroblastoma cell viability; viability change, negative = cytotoxic: at 92.2 µM (top of the series)
# From the text: NIH Chemical Genomics Center [NCGC]
# NIH Molecular Libraries Screening Centers Network [MLSCN]
# National Institutes of Environmental Health Sciences [NIEHS]
# National Toxicology Program [NTP]
# We have developed a 1536-well cell-based assay for quantitative high throughput screening (qHTS) against a number of cell lines to determine in vitro cytotoxicity of small molecules. This particular assay uses the SH-SY5Y cell line which is derived from human neuroblastoma.
# NCGC Assay Protocol Summary:
# The CellTiter-Glo luminescent cell viability assay (Promega) is a homogeneous method to measure the number of viable cells in culture. The end point readout of this assay is based on quantitation of intracellular ATP, an indicator of metabolic activity, using the luciferase reaction. Luciferase catalyzes the oxidation of beetle Luciferin to oxyluciferin and light in the presence of ATP. The luminescent signal is proportional to amount of ATP present.
# Using the CellTiter-Glo luminescent cell viability assay, the amount of cellular ATP was measured in the SH-SY5Y cell line with complete culture medium following compound treatment for 40 hours. The assay was performed in opaque white Kalypsys 1536-well plates. In the screen, tamoxifen and doxorubicin were used as positive controls. Library compounds were measured for their ability to cause acute toxicity in the cell line, as reflected by a decrease in intracellular ATP levels, in a concentration-dependent manner. […] AC50 values were determined from concentration-response data modeled with the standard Hill equation.
# qHTS protocol for CellTiter Glo SH-SY5Y cellular assay
# [Step] [Parameter] [Value] [Description]
# 1. Reagent; 5 uL; 1500 SH-SY5Y cells/well
# 2. Time; 5 hr; 37 °C incubation
# 4. Controls; 23 nL; Tamoxifen 0.34 uM to 100 uM & Doxorubicin 0.02 nM to 100 uM
# 5. Time; 40 hr; 37 °C incubation
# 6. Reagent; 5 uL; CellTiter Glo reagent
# 7. Time; 20 min; Room Temperature
# 8. Detection; Luminescence; Viewlux plate reader
# Keywords: cell viability, cytotoxicity, SH-SY5Y cell line, luminescence, NTPHTS, NTPHTS_NCGC, NIEHS, EPA, DSSTox, MLSMR, MLSCN, NIH Roadmap, qHTS, NCGC
# Potency means the concentration at half of the fitted maximal effect.
row,Structure (SMILES),Potency
1,Cc1ccccc1N,inactive
2,CC(C)(c1ccccc1)c1ccc(O)cc1,inactive
3,C=CC(=O)OCC,inactive
4,Nc1ccc(Br)cc1,inactive
5,CC(C)(C)OOC(C)(C)C,inactive
6,Clc1cc(Cl)c(-c2cc(Cl)c(Cl)cc2Cl)cc1Cl,inactive
7,CCSC(=O)Cl,inactive
8,CCOP(=S)(OCC)Oc1ccc([N+](=O)[O-])cc1,inactive
9,C=CCc1ccc(OC)cc1,inactive
10,Oc1ccc(Cl)cc1Cl,inactive
11,Nc1ccccc1Cl,inactive
12,C[C@H]1CCCC(=O)CCC/C=C/c2cc(O)cc(O)c2C(=O)O1,12.6 µM (active) and 31.6 µM (active)
13,ClC(Cl)(Cl)c1ccccc1,inactive
14,COc1ccc(C=O)cc1OC,inactive
15,O=C1C(Cl)=C(Cl)C(=O)C(Cl)=C1Cl,25.1 µM (active)
16,Clc1cccc(C(Cl)(Cl)Cl)n1,inactive
17,Cc1ccc([N+](=O)[O-])cc1C,inactive
18,c1nc[nH]n1,inactive
19,C=C(Cl)Cl,inactive
20,Cc1cccc(C#N)c1,inactive

row,Structure (SMILES),Potency
1,S=C=Nc1cccc2ccccc12,inactive
2,c1ccc(-c2ccccc2)cc1,inactive
3,Cc1ccc(O)c(C)c1,inactive
4,O=NN(c1ccccc1)c1ccccc1,inactive
5,ClC(Cl)=C(Cl)Cl,inactive
6,ClC1=C(Cl)C2(Cl)C3C(Cl)C=CC3C1(Cl)C2(Cl)Cl (stereo not given),inactive
7,COP(=S)(OC)Oc1ccc([N+](=O)[O-])cc1,inactive
8,CCCCCCCCCc1ccc(O)cc1,12.6 µM (active)
9,Clc1nc(Cl)nc(Nc2ccccc2Cl)n1,inactive
10,OCC1CO1 (stereo not given),inactive
11,Clc1ccc2ccccc2c1,inactive
12,ClC1=C(Cl)C2(Cl)C3C4C=CC(C4)C3C1(Cl)C2(Cl)Cl (stereo not given),inactive
13,[O-][Br+2]([O-])O,inactive
14,C=C(C)C(=O)OCC1CO1 (stereo not given),inactive
15,ClC(Cl)=C(Cl)C(Cl)=C(Cl)Cl,inactive
16,C/C=C/c1ccc2c(c1)OCO2,inactive
17,C[N+](C)(C)Cc1ccccc1,inactive
18,CN=C=S,inactive
19,CCCCCCCC(=O)Cl,inactive
20,COC1=CC(=O)OC(CCc2ccccc2)C1 (stereo not given),inactive
